# Sampled rows, rich in hits. Any-hit rate of the full collection: about 2.7%.
# IDE cell inh: cellular human IDE inhibition. P14735. HEK cells, FAbetaB cleavage, fluorescence polarization. inhibition, % at 5.59 µM. 0.41% of 320,000 active. AID 434962;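 active = percent inhibition above the average of all tested compounds plus 3 SD, set per screening campaign, cut at about 16% in these data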;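 also: IDE supplied by intact live HEK cells; FP after avidin binding of uncleaved biotin substrate so inhibition keeps polarization high; 0% = DMSO wells and 100% = 60 µM reference IDE inhibitor Ii1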
# CHT PAM: human CHT allosteric activation. Q9GZV3. CHT-expressing cells, membrane potential dye, choline EC20; stronger effect = higher value; LV-AA mutant CHT in HEK293 cells. B-score at 10 µM. 0.49% of 310,000 active. AID 488977;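 active = initial fluorescence not abnormally high and integrated response B-score, plate-corrected, over 3 SD above library mean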
# Target sequence (Q9GZV3 whole entry, looked up): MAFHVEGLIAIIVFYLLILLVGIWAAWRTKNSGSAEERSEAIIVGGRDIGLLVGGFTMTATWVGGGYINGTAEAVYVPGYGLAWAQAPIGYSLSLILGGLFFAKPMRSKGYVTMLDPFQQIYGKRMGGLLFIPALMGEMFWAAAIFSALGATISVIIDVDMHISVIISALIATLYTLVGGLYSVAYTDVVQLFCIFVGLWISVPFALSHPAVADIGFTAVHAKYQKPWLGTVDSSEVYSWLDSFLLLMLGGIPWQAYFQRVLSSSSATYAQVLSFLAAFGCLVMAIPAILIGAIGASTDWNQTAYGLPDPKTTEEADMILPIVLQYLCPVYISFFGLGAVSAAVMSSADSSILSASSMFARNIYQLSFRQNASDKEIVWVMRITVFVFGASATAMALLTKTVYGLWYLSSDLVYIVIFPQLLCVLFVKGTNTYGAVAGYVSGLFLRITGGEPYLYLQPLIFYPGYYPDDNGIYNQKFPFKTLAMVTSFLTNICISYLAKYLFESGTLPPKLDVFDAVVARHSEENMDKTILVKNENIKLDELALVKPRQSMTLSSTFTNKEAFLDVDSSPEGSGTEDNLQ
# CHT inh: inhibits the human high affinity choline transporter; Q9GZV3; CHT-expressing cells, membrane potential dye, choline response; stronger effect = lower value; B-score at 10 µM; 0.86% of 310,000 active; AID 488975;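 active = B-score over 3 SD under the library average, and starting fluorescence ratio not unusually high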;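 also: choline stimulus applied at its EC90 after an EC20 pre-addition; B-score computed on integrated fluorescence ratio after choline addition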
# IDE cell activ: boosts human insulin-degrading enzyme activity in HEK cells; FAbeta-B cleavage, fluorescence polarization; 0% vehicle, 100% cell-free pure enzyme wells; 0.073% of 340,000 active; P14735; activation, % at 5.96 µM;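 active = activation above the mean of all tested compounds plus 3 SD, set per screening campaign, cut at about 17% in these data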
# TMEM16A inh: mouse TMEM16A channel inhibition, primary screen | Q8BHY3 | HEK293 TMEM16A/YFP iodide influx fluorescence, ionomycin | 1.2% of 310,000 active | normalized B-score (activity score, 25-100; higher = stronger inhibition) at 10 µM;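 active = ratio plate-corrected score three or more library SD toward inhibition, starting fluorescence score within five deviations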;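 also: score derived from kinetic fluorescence span divided by baseline fluorescence per well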
# ANO1 activ: mouse TMEM16A channel activation, primary screen | B-score at 10 µM | AID 623877 | 0.3% of 340,000 active | HEK293 TMEM16A/YFP-H148Q/I152L, iodide quench fluorescence; stronger effect = lower value;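 active = fluorescence-ratio B-score plate-corrected deviation score at least 3 library SD below zero, with starting fluorescence score within 5 deviations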;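 also: channel opened by trigger with iodide after compound preincubation; score built on the fluorescence ratio of max minus min over baseline; more negative score means more quench and so TMEM16A activation or potentiation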
# * marks the source's active call; other numbers are inactive results; i = inactive; · = no result given.
SMILES,IDE cell inh,CHT PAM,CHT inh,IDE cell activ,TMEM16A inh,ANO1 activ
O=C(Nc1ccc2c(c1)OCO2)NC1(C(F)(F)F)Oc2ccccc2O1,1.4,i,i,3.8,i,i
Cc1cccc(Cn2c(N3CCN(CCO)CC3)nc3c2c(=O)[nH]c(=O)n3C)c1,-5.6,i,i,0.3,i,i
C#CCOCCOCCOCCNc1nc(N2CCN(C(=O)CCCCCCCCCCNC(=O)[C@@H](CCC(=O)O)n3cc(CCCCCN)nn3)CC2)nc(N2CCN(C(=O)CCCCCCCCCCNC(=O)[C@H](CCCCN)n3cc(C[C@@H](C)CC)nn3)CC2)n1,4.6,i,i,14.0,100*,-5.73*
CCCOc1ccc(Cl)cc1/C=C1/C(=O)ON=C1C,3.9,i,i,-0.7,i,i
COc1cccc(NC(=O)CCC2CCN(Cc3nccs3)CC2)c1,0.7,i,i,-1.9,i,i
O=C(Nc1ccccc1)Nc1ccc(Cl)c([N+](=O)[O-])c1,-4.4,i,i,4.1,100*,i
O=C(Cc1ccc(Br)cc1)c1ccc(O)cc1O,1.8,i,-6.74*,3.9,i,i
O=C(NCCOc1ccc(Cl)cc1)c1cccc(S(=O)(=O)N2CCCC2)c1,0.4,·,·,-2.6,·,i
CCc1ccccc1-n1c(SCC(=O)N2CCCC2)nc2[nH]ncc2c1=O,11.7,i,i,-3.4,i,i
Cc1ccc(C(=O)CCC(=O)Nc2cccc(C)c2)cc1,·,i,i,-5.1,i,i
Cc1nnc2ccc(N3CCCCC3)nn12,2.6,i,i,-5.9,i,i
CCCCNc1ncnc2c1cnn2-c1ccc(Cl)cc1,-9.3,i,i,0.3,i,i
CCc1ccc(-c2nc(CSCC(=O)N3CCN(c4ccccn4)CC3)c(C)o2)cc1,7.6,i,i,5.0,100*,i
N#CC1=C(N)Oc2cc(O)c(Cl)cc2C1c1ccccc1F (configuration not stated),34.3*,i,i,-31.0,i,i
CCOc1cc(/C=C2\N=C(SC(C)C(N)=O)N(c3ccc(OC(F)F)cc3)C2=O)ccc1O (configuration not stated),108.1*,i,i,-100.2,i,i
Cn1c(/C(C#N)=C/c2ccc(O)cc2)nc2ccccc21,-0.5,i,i,-1.8,i,i
COc1ccc2cc(CN(CC3COCCO3)S(=O)(=O)c3ccccc3)c(=O)[nH]c2c1 (configuration not stated),·,·,·,-2.3,·,i
Cc1ccc(S(=O)(=O)n2nccc2-c2c(-c3ccc(Cl)cc3)noc2C)cc1,5.0,i,i,·,i,-4.86*
C#CCOCCOCCOCCNc1nc(N2CCN(C(=O)CCCCCCCCCCNC(=O)[C@H](CO)n3cc(CCCCCN)nn3)CC2)nc(N2CCN(C(=O)CCCCCCCCCCNC(=O)[C@H](CCCN=C(N)N)n3cc(C[C@@H](C)CC)nn3)CC2)n1,-4.7,i,i,·,100*,·
Cc1nnc(SC(C)C(=O)Nc2ncc(Cl)cc2Cl)n1Cc1ccccc1 (configuration not stated),1.8,i,i,-3.9,i,-20.3*
NS(=O)(=O)c1ccc(NCc2cc(Cl)ccc2OCc2ccc(F)cc2)cc1,-0.6,i,i,0.1,25*,i
Cc1cc(NC(=O)CCC(=O)N(CCC(C)C)C(C(=O)NCC2CCCO2)c2ccccc2C)no1 (configuration not stated),2.3,i,i,-1.7,i,i
CCOc1cc(CNCCc2ccc(S(N)(=O)=O)cc2)cc(Cl)c1OCc1ccccc1,-2.4,i,i,-0.8,25*,i
CCc1ccc2nc(NC(=O)CN3C(=O)NC4(CCCC4)C3=O)sc2c1,0.0,·,·,2.0,·,i
Cc1cn([C@@H](CCCCNC(=O)OC(C)(C)C)C(=O)NCCCCCCCCCCC(=O)N2CCN(C(=O)OC(C)(C)C)CC2)nn1,4.9,i,-5.81*,4.7,i,i
SMILES,IDE cell inh,CHT PAM,CHT inh,IDE cell activ,TMEM16A inh,ANO1 activ
O=C(NC[C@@H]1CCCO1)c1cccc2c1C(=O)c1ccc(N3CCOCC3)cc1S2(=O)=O,3.2,·,·,3.3,·,i
CSc1nnc(N2C(=O)C(O)=C(C(=O)c3ccc(C)o3)C2c2ccc(C)cc2)s1 (configuration not stated),8.2,i,i,0.1,i,-4.8*
O=C1CCC(=O)N1c1nc2nc(-c3ccccc3)cc(=O)n2[nH]1,4.6,i,i,2.3,i,-23.5*
COc1ccc(-c2sc3ccccc3c2C#CCO)cc1,8.5,i,i,-1.7,25*,i
CCOC(=O)c1c(NC(=O)c2ccncc2)sc(C)c1C,0.0,i,i,-1.3,i,i
O=c1cc(CSc2nnc(-c3cccs3)n2Cc2ccccc2)nc2sc3ccccc3n12,-1.0,i,i,-8.6,100*,i
CCOC(=O)CC1C(=O)NCCN1c1nc2ccc(C)cn2c(=O)c1/C=C1\SC(=S)N(C(C)CC)C1=O (configuration not stated),42.5*,i,i,·,i,·
O=C1CC(N2CCCN(C3CC(=O)N(c4ccc(F)cc4)C3=O)CC2)C(=O)N1c1ccc(F)cc1 (configuration not stated),2.8,i,i,3.6,i,-8.57*
CC(C(=O)Nc1ccc(S(=O)(=O)N2CCOCC2)cc1)N(c1ccccc1)S(C)(=O)=O (configuration not stated),2.5,i,i,3.7,i,-9.97*
COc1cc(C(=O)NNC(=S)NC(=O)c2ccc(Cl)cc2)cc(OC)c1OC,-2.3,i,i,-4.6,i,i
N#C/C(N=Nc1ccccc1O)=N\Nc1ccccc1O,0.8,i,-10.8*,-2.1,100*,i
CC(=O)c1c[nH]c(C(=O)Nc2ccc(N3CCCCCC3)cc2)c1,-4.7,·,·,5.6,·,i
C=CCNC(=O)COC(=O)c1ccc(Cl)c(S(N)(=O)=O)c1,3.3,i,i,3.6,i,-29.5*
COc1cccc(NC(=O)CCCCCn2nnc3ccccc3c2=O)c1,2.5,i,i,-2.1,i,i
N#CC1=C(N)Oc2ccc3ccccc3c2C1c1cccnc1 (configuration not stated),·,·,·,3.0,·,i
O=C(Nc1ccccc1C(=O)N/N=C/c1ccco1)c1ccccc1Cl,1.4,i,i,-0.3,100*,i
CC(=O)Nc1ccc(-c2csc(NNC(=O)c3ccc(C)cc3)n2)cc1,0.7,i,i,-3.2,i,i
COc1ccccc1CC(=O)Nc1cc2oc3ccccc3c2cc1OC,-4.9,i,i,4.6,i,i
Cc1ccc(S(=O)(=O)Nc2ccccc2N2CCCCC2)cc1,-2.8,·,·,4.6,·,-20*
COc1ccc(/C=C2\SC(=S)N(NC(=O)c3ccncc3)C2=O)cc1OC,7.8,i,-7.99*,·,i,·
O=c1cc(C(F)(F)F)nc(SCc2cccc3ccccc23)[nH]1,-1.0,i,i,9.1,25*,i
O=C(O)c1ccc(C=NN=C2c3ccccc3-c3ccccc32)cc1,·,·,·,-7.4,·,-4.82*
O=C(Nc1ncc(S(=O)(=O)c2ccc([N+](=O)[O-])cc2)s1)c1cccc2ccccc12,-2.1,i,i,1.5,25*,-5.34*
